In the library only some 11% were active in any assay of this set; here they are far more common.
PI5P4K alpha inh: PI5P4K alpha (human) kinase inhibition; P48426; PI5P4Kalpha enzyme, ADP-Glo luminescence, 60 min; active compounds read low; max response, %; actives 1.2% (n = 330,000); AID 652105; active means max response of -50% or lower; inconclusive means between -30% and -50%; inactive means -30% or higher; further: value at the top dose of about 77 µM; on the % scale 0 is the no-effect control and ±100 the full control effect
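Luminescence from ADP-Glo served as readout of PI5P4Kalpha activity in a qHTS format. Reaction: enzyme, substrate, compound, ATP at 5 microM final, 60 min at RT.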
HP1b chromo inh: inhibitors of HP1-beta chromodomain binding to methylated histone tails; AlphaScreen HP1-beta / biotin-H3K9me3 peptide binding; Potency, µM (series often up to 114 µM), for inactives: at the highest dose activity change, negative = inhibition, hits mostly inhibitors; P83916; actives 0.56% (n = 390,000); AID 540317; further: potency means the concentration at half of the fitted maximal effect; nearly all actives have a fitted effect of over 70% in size
Target sequence (P83916 whole entry, looked up): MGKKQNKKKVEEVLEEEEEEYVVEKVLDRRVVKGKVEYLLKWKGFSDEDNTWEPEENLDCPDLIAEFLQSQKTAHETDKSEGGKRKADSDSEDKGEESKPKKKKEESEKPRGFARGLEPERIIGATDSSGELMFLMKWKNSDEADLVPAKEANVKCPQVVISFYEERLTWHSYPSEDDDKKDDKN
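Compound inhibition of the preformed complex between 50 nM HP1-beta and 50 nM biotinylated H3K9me3 peptide was read by AlphaScreen. Buffer was PBS pH 7.4 with 0.01% Tween-20. Incubations ran 30 min at room temperature, with 10 ug/mL donor/acceptor beads.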
L3MBTL1 block: inhibitors of human L3MBTL1. Q9Y468. AlphaScreen L3MBTL1–H3K9me1 peptide binding. Potency, µM (top dose mostly 57.1 µM), for inactives: at the highest dose activity, negative = inhibition, hits mostly inhibitors. actives 0.66% (n = 230,000). AID 485360; further: potency means the concentration at half of the fitted maximal effect; on the % scale 0 is the no-effect control and ±100 the full control effect; nearly all actives have a fitted effect of over 60% in size
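Read-out is AlphaScreen signal from streptavidin donor and nickel chelate acceptor beads (10 ug/mL final each) bridging L3MBTL1 (50 nM) and biotinylated K9-monomethylated H3(1-15) peptide (75 nM), after 30 min compound exposure at room temperature.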
JMJD2A Tudor inh: inhibitors of human JMJD2A Tudor domain. Potency, µM (highest dose often 114 µM), inactives show at the highest dose activity change, negative = inhibition, actives largely listed as inhibitors. AlphaScreen JMJD2A-Tudor / H3K4me3 peptide binding. actives 4.4% (n = 390,000). AID 504339; further: potency means the concentration at half of the fitted maximal effect; on the % scale 0 is the no-effect control and ±100 the full control effect; nearly all actives have a fitted effect of over 50% in size
BAZ2B inh: BAZ2B (human) inhibition; actives 4.4% (n = 360,000); AID 504333; Q9UIF8; AlphaScreen BAZ2B-H3K14Ac peptide displacement; Potency, µM (titrated, usually from 114 µM), inactives show at the highest dose activity change, negative = inhibition, usual class: inhibitors; further: potency means the concentration at half of the fitted maximal effect; on the % scale 0 is the no-effect control and ±100 the full control effect; nearly all actives have a fitted effect of over 60% in size
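Compounds, titrated to a top concentration of 110 uM, were incubated 30 min at room temperature with preformed BAZ2B/acetyl-K14 H3 peptide complex (50 nM each). Proximity signal was measured by AlphaScreen after 20 min with beads.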
G9a inh: blocks human histone lysine methyltransferase G9a | Q96KQ7 | G9a H3K9 monomethylation, AlphaScreen, 2 h | Potency, µM (highest dose often 102 µM), for the others: at the top dose activity, negative = inhibition, usual class: inhibitors | actives 8.8% (n = 350,000) | AID 504332; further: potency means the concentration at half of the fitted maximal effect; on the % scale 0 is the no-effect control and ±100 the full control effect; nearly all actives have a fitted effect of over 75% in size
Target sequence (Q96KQ7 913-1193 limits assumed): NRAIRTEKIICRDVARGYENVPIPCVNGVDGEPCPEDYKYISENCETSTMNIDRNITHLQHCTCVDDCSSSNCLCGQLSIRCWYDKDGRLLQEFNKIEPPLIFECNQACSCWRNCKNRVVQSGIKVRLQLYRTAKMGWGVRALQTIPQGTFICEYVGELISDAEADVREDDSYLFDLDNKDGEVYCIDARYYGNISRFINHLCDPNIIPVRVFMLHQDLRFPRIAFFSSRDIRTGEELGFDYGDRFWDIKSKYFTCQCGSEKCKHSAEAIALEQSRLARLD
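G9a (20 nM) was preincubated 15 min with compound, then reacted 2 h at room temperature with 500 nM biotin-H3K9 peptide and 20 µM SAM. Monomethyl-H3K9 detected by AlphaScreen using anti-H3K9me1 antibody.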
Active calls of the source: *; ! = repeats disagree; [ ] = dose if it differs, or a comment. Unless noted, the call rests on the fitted dose curve; in most records, active means well fitted inhibition curve with a large enough effect; inconclusive means small, poorly fitted or top-dose-only effect; inactive means no such curve, though single readings can be large or run the other way.

Results for CN(C(=O)COC(=O)c1ccc([N+](=O)[O-])cc1Cl)C1CCCCC1 ?
PI5P4K alpha inh: -3.6; HP1b chromo inh: 7.5%; JMJD2A Tudor inh: -22.6%; BAZ2B inh: inconclusive; G9a inh: inconclusive

How did CCOC(=O)c1sc(=NC(=O)c2ccc(C)c(C)c2)n(C)c1C do in these assays?
PI5P4K alpha inh: -25.9; HP1b chromo inh: -10.4%; JMJD2A Tudor inh: 20µM*; BAZ2B inh: -4.7%; G9a inh: 11.2%[59 µM]

How did Cc1cccn2c(=O)c(/C=C(\C#N)c3nc4ccccc4s3)c(Oc3ccc(F)cc3)nc12 do in these assays?
HP1b chromo inh: 47.2%; JMJD2A Tudor inh: -8.9%; BAZ2B inh: -2.4%; G9a inh: -25.2%[59 µM]

How did O=c1[nH]c(=S)[nH]c(O)c1N=Nc1cc2c(cc1[N+](=O)[O-])OCO2 do in these assays?
PI5P4K alpha inh: -12.4; HP1b chromo inh: -26.3%; L3MBTL1 block: 14.1%; JMJD2A Tudor inh: -12.2%[57.1 µM]; BAZ2B inh: -31.1%; G9a inh: 50.1µM*

How did CN1CCCC2(CCN(C(=O)c3ccco3)CC2)C1 do in these assays?
G9a inh: -3.0%[12.7 µM]

How did COc1ccc(-n2nc(C(=O)NCC(=O)N3CCC4(CC3)OCCO4)c3ccccc3c2=O)c(OC)c1 do in these assays?
PI5P4K alpha inh: 1.0; HP1b chromo inh: -23.4%; JMJD2A Tudor inh: 6.3%; BAZ2B inh: -1.3%; G9a inh: 7.5%[12.7 µM]

Results for O=C(COc1ccc(S(=O)(=O)N2CCCCC2)cc1)N1CCN(Cc2ccccc2)CC1 ?
PI5P4K alpha inh: 2.8; HP1b chromo inh: 25.4%; L3MBTL1 block: -0.9%; JMJD2A Tudor inh: -11.9%; BAZ2B inh: -1.5%; G9a inh: 44.7µM*

What do the screens show for `CC(=O)N(C)CC#CCN1CCC(O)CC1`?
HP1b chromo inh: 0.9%; JMJD2A Tudor inh: 31.6µM*

Results for C=CCn1c(C)c(C=C2C(=O)NC(=O)NC2=O)c2ccccc21 ?
PI5P4K alpha inh: -16.9; HP1b chromo inh: 21.8%; L3MBTL1 block: -10.3%; JMJD2A Tudor inh: -29.6%; BAZ2B inh: -37.7%; G9a inh: 50.1µM*

What do the screens show for `COc1ccc(NC(=O)c2ccco2)cc1NC(=O)COc1cccc(C)c1C`?
HP1b chromo inh: inconclusive; JMJD2A Tudor inh: -17.9%; BAZ2B inh: -0.5%; G9a inh: 13.8%[59 µM]

How did COc1cc(CN2CCc3nc(N4CCN(c5ccccn5)CC4)ncc3C2)cc(OC)c1OC do in these assays?
HP1b chromo inh: inconclusive; JMJD2A Tudor inh: 79.4µM*; BAZ2B inh: 50.1µM*; G9a inh: inconclusive

What do the screens show for `CN(C)c1ccc(C=C2C=CC=C2)cc1`?
PI5P4K alpha inh: -18.3; HP1b chromo inh: 22.4µM*; JMJD2A Tudor inh: 17.8µM*

How did CCS(=O)(=O)C(C)(C)S(=O)(=O)CC do in these assays?
G9a inh: -38.2%[12.7 µM]

How did COc1cc2c3c(c1OC)Oc1ccc(cc1)C[C@H]1c4c(cc(OC)c(OC)c4Oc4ccc(cc4)C[C@@H]3N(C)CC2)CCN1C do in these assays?
PI5P4K alpha inh: -91.9*; HP1b chromo inh: 2.5%; L3MBTL1 block: -8.4%; JMJD2A Tudor inh: inconclusive

What do the screens show for `COc1ccc(C(c2nnnn2CC2CCCO2)N2CCN(c3ccccc3)CC2)cc1` (stereo unspecified)?
PI5P4K alpha inh: -0.2; HP1b chromo inh: -1.2%; L3MBTL1 block: 3.7%; JMJD2A Tudor inh: inconclusive; BAZ2B inh: 50.1µM*; G9a inh: -41.7%[59 µM]

What do the screens show for `O=C(Nc1ccc2oc(-c3cccnc3)nc2c1)c1ccc(-c2cccc(Cl)c2)o1`?
HP1b chromo inh: inconclusive; JMJD2A Tudor inh: 79.4µM*; BAZ2B inh: 56.2µM*; G9a inh: inconclusive

What do the screens show for `COc1ccc(C(c2nnnn2C2CCCCC2)N2CCC3(CC2)C(=O)NCN3c2ccccc2)cc1` (stereo unspecified)?
PI5P4K alpha inh: 4.1

What do the screens show for `CCn1c(SCC(=O)NCc2ccccc2)nnc1C(CO)NC(=O)c1ccccc1` (stereo unspecified)?
PI5P4K alpha inh: -8.9; HP1b chromo inh: 5.9%; JMJD2A Tudor inh: -7.2%; BAZ2B inh: -16.5%; G9a inh: 31.6µM*

Results for Cc1ccc(C[N+](C)(C)C)o1 ?
G9a inh: 2.1%[59 µM]

How did O=c1c2ccccc2nc(CSc2ncnc3nc[nH]c23)n1-c1ccccc1 do in these assays?
HP1b chromo inh: -32.3%; L3MBTL1 block: -1.2%[11.4 µM]; JMJD2A Tudor inh: 31.6µM*; BAZ2B inh: 10.4%; G9a inh: inconclusive

Results for O=C(N/N=C/C1C(=O)NC(=S)N(c2ccccc2)C1=O)c1cc(Br)c(O)c(Br)c1 (stereo unspecified) ?
PI5P4K alpha inh: -95.6*; HP1b chromo inh: -22.2%; L3MBTL1 block: 12.6µM*; JMJD2A Tudor inh: 10µM*; BAZ2B inh: 10.4%; G9a inh: 44.7µM*

How did COc1ccc(CCNC(=O)CCn2c(=O)c3ccccc3n(Cc3ccc(Cl)cc3)c2=O)cc1OC do in these assays?
HP1b chromo inh: 57.5%; JMJD2A Tudor inh: 1.4%; BAZ2B inh: 8.5%; G9a inh: 4.6%[59 µM]

How did CC1CCCC(C)N1C(=O)CSc1nnc(NC(=O)c2cccs2)s1 (stereo unspecified) do in these assays?
PI5P4K alpha inh: 1.8; HP1b chromo inh: 37.5%; L3MBTL1 block: 4.9%; JMJD2A Tudor inh: -5.3%[57.1 µM]; BAZ2B inh: -6.2%; G9a inh: 50.1µM*

What do the screens show for `Cc1cc(O)cc2c1O[C@@](C)(CCC[C@@H](C)CCC[C@@H](C)CCCC(C)C)CC2`?
PI5P4K alpha inh: 44.2; HP1b chromo inh: 14.0%; L3MBTL1 block: 6.8%; JMJD2A Tudor inh: inconclusive; BAZ2B inh: 11.7%; G9a inh: 6.3%[59 µM]

What do the screens show for `CC(Cc1ccc(O)cc1)NCC(O)c1ccc(O)c(O)c1` (stereo unspecified)?
PI5P4K alpha inh: -58.8*

What do the screens show for `CCN1C(=O)NC(=O)/C(=C\c2cn(CC(=O)O)c3ccccc23)C1=O`?
BAZ2B inh: -14.0%; G9a inh: 8.5%[2.33 µM]
